Results from PubChem BioAssay AID1159580 (chemical genetic matrix, 2015).
Where “and” joins values, the source holds several entries; their conditions need not be identical. Equal entries are not always repeated. The campaign covered roughly 5,500 compounds. About 2,000 (36%) were called active. Not shown: some 18% with an inconclusive outcome. Rule as the data show it: active = normalized growth mostly below about 0.91 (no sharp cut-off); inconclusive = no clear call, values can overlap the other calls; inactive = mostly above about 0.92. Some of the results follow.

Test: chemical genetic growth profiling, strain panel (AID 1159580);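 also: tested at 20 µM; growth read once vehicle control cultures reached saturation at 30 °C; 1 = growth at the plate median or of vehicle wells; lower values mean less growth of the strain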
Settings: S. cerevisiae deletion strains, growth OD

Measured: normalized growth

O=C1CC2OCC=C3CN4CC[C@]56c7ccccc7N1C5[C@H]2[C@H]3CC46 (some centres not stated)
inactive: locus YAL013W, strain DEP1, hits give low values 1 | locus YAL021C, strain ccr4, hits give low values 1.03 | locus YAL026C, strain drs2, hits give low values 1.03 | locus YAL030W, strain snc1, hits give low values 1.01 | locus YBL061C, strain skt5, hits give low values 1.01 | locus YBR009C, strain hhf1, hits give low values 1.02 | locus YBR021W, strain FUR4, hits give low values 1.01 | locus YBR023C, strain chs3, hits give low values 1.03 | locus YBR171W, strain sec66, hits give low values 1.03 | locus YBR229C, strain ROT2, hits give low values 1 | locus YBR231C, strain swc5, hits give low values 1.02 | locus YBR279W, strain paf1, hits give low values 1.03 | locus YCL011C, strain gbp2, hits give low values 1.03 | locus YCL016C, strain dcc1, hits give low values 1.03 | locus YCL029C, strain bik1, hits give low values 1 | locus YCL061C, strain MRC1, hits give low values 1.02 | locus YCL069W, strain vba3, hits give low values 1.02 | locus YCR088W, strain abp1, hits give low values 1.03 | locus YDL005C, strain med2, hits give low values 1.03 | locus YDL035C, strain GPR1, hits give low values 1.01 | locus YDL040C, strain nat1, hits give low values 1.03 | locus YDL074C, strain BRE1, hits give low values 1.02 | locus YDL101C, strain DUN1, hits give low values 1.01 | locus YDL134C, strain PPH21, hits give low values 1.01 | locus YDL185W, strain tfp1, hits give low values 0.983 | locus YDL192W, strain arf1, hits give low values 1 | locus YDR001C, strain nth1, hits give low values 1.03 | locus YDR069C, strain doa4, hits give low values 1.02 | locus YDR101C, strain arx1, hits give low values 0.992 | locus YDR137W, strain rgp1, hits give low values 1.05 | locus YDR150W, strain NUM1, hits give low values 1.01 | locus YDR159W, strain sac3, hits give low values 1.01 | locus YDR162C, strain NBP2, hits give low values 1.01 | locus YDR195W, strain ref2 1.1 | locus YDR297W, strain sur2, hits give low values 1.02 | locus YDR318W, strain mcm21, hits give low values 0.999 | locus YDR334W, strain swr1, hits give low values 1.01 | locus YDR335W, strain msn5, hits give low values 1.03 | locus YDR388W, hits give low values 1 | locus YDR392W, strain spt3, hits give low values 1.03 | locus YDR502C, strain sam2, hits give low values 1 | locus YEL003W, strain gim4, hits give low values 1.02 | locus YEL037C, strain rad23, hits give low values 1.03 | locus YEL061C, strain CIN8 (second series), hits give low values 1.02 | locus YEL061C, strain CIN8, hits give low values 1.01 | locus YER015W, strain faa2, hits give low values 1.03 | locus YER016W, strain bim1, hits give low values 1.02 | locus YER110C, hits give low values 0.996 | locus YER111C, strain swi4, hits give low values 1 | locus YER155C, strain BEM2 (second series), hits give low values 1.04 | locus YER155C, strain BEM2, hits give low values 1.02 | locus YER167W, strain BCK2, hits give low values 1.01 | locus YFR010W, strain ubp6, hits give low values 1.02 | locus YGL078C, strain dbp3, hits give low values 0.99 | locus YGL086W, strain mad1, hits give low values 0.998 | locus YGL167C, strain pmr1, hits give low values 1.02 | locus YGL173C, strain kem1, hits give low values 1.02 | locus YGL227W, strain vid30, hits give low values 1.03 | locus YGL240W, strain doc1, hits give low values 1.01 | locus YGL248W, strain PDE1, hits give low values 1.01 | locus YGL253W, strain hxk2, hits give low values 1.01 | locus YGR078C, strain PAC10, hits give low values 1.01 | locus YGR135W, strain pre9, hits give low values 0.982 | locus YGR229C, strain SMI1, hits give low values 1.03 | locus YGR252W, strain gcn5, hits give low values 0.914 | locus YHR013C, strain ard1, hits give low values 1.01 | locus YHR027C, strain rpn1, hits give low values 1.03 | locus YHR030C, strain SLT2, hits give low values 1 and 0.976 | locus YHR079C, strain IRE1 (second series), hits give low values 0.997 | locus YHR079C, strain IRE1, hits give low values 0.864 | locus YHR094C, strain hxt1, hits give low values 0.995 | locus YHR129C, strain ARP1, hits give low values 1.03 | locus YHR142W, strain chs7, hits give low values 1.03 | locus YHR200W, strain rpn10, hits give low values 1 | locus YIL066C, strain RNR3, hits give low values 1.01 | locus YIL073C, strain SPO22, hits give low values 1.02 | locus YIL125W, strain kgd1, hits give low values 1 | locus YIR030C, strain dcg1, hits give low values 1 | locus YJL092W, strain hpr5, hits give low values 1.02 | locus YJL095W, strain BCK1 (second series), hits give low values 1.03 | locus YJL095W, strain BCK1, hits give low values 1 and 0.974 | locus YJL115W, strain asf1, hits give low values 1 | locus YJL129C, strain trk1, hits give low values 1.05 | locus YJL134W, strain LCB3, hits give low values 1.01 | locus YJL154C, strain vps35, hits give low values 1.01 | locus YJL164C, strain tpk1, hits give low values 1.03 | locus YJL166W, strain qcr8, hits give low values 1.02 | locus YJL168C, strain set2, hits give low values 1 | locus YJL187C, strain SWE1 (second series), hits give low values 1.01 | locus YJL187C, strain SWE1, hits give low values 1.03 | locus YJR043C, strain POL32, hits give low values 0.997 | locus YJR066W, strain TOR1, hits give low values 0.961
